Shown are actives, neighbours in structure and some others; about 1.8% of the full set was active somewhere.
F508del corr: F508del CFTR correction, initial screen, CFBE line, single point; activity (quench increase), % at 7.58 µM; 0.36% of 350,000 active; CFBE cells, YFP halide quenching; stimulated with forskolin plus potentiator P3; % fluorescence drop versus neutral controls;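 active = mean added fluorescence quench of at least 8% versus neutral control, with both replicates also reaching 8%; inconclusive = only one of the mean or replicate conditions met; inactive = mean below 8% and not both replicates reaching 8%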;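 note: cells transiently co-express mutant CFTR-F508del with the halide-sensitive YFP; corrector assay measuring rescue of mutant channel to the surface after 24 h compound exposure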
RAD54 branch: inhibitors of human RAD54 branch migration, primary screen, biochemical, fluorescence, single point. RAD54 Holliday junction branch migration, FAM/BHQ fluorescence. inhibition, % at 10.4 µM. 0.14% of 360,000 active;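 active = mean normalized replicate activity at least 40 and at least half of replicates scoring 40 or more; inconclusive = only one of the two criteria met; inactive = mean below 40 and under half of replicates reaching 40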;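 note: 0% = median of neutral control wells and 100% = median of positive control wells; inhibitors cause a drop in the FAM fluorescence signal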
LGR2 antag: inhibitors of bursicon-induced LGR2 CRE-luciferase signal, primary screen, cell-based, HEK293, CRE-luciferase reporter, bursicon stimulation | Drosophila bursicon receptor LGR2 (rickets) | bursicon-stimulated, 4 h | inhibition, % at 9.99 µM | 0.35% of 380,000 active;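 active = drop in luminescence signal, shown as inhibition above about 50% in the replicate tests, limit read from the data, passing the limit was not always enough; inconclusive = probably only some replicates passing the limit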;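 note: agonist challenge used bursicon conditioned medium at about half maximal strength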
RAD52 anneal inh: RAD52 DNA annealing inhibitors, primary screen, biochemical, FRET, single point, set 2; 0.46% of 360,000 active; inhibition, % at 18.7 µM; DNA repair protein RAD52 homolog (Homo sapiens), P43351; recombinant RAD52 DNA annealing, FRET fluorescence;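 active = every replicate showing at least 50% inhibition; inconclusive = mean inhibition at least 50% but not in every replicate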
Target sequence (P43351 whole entry, looked up): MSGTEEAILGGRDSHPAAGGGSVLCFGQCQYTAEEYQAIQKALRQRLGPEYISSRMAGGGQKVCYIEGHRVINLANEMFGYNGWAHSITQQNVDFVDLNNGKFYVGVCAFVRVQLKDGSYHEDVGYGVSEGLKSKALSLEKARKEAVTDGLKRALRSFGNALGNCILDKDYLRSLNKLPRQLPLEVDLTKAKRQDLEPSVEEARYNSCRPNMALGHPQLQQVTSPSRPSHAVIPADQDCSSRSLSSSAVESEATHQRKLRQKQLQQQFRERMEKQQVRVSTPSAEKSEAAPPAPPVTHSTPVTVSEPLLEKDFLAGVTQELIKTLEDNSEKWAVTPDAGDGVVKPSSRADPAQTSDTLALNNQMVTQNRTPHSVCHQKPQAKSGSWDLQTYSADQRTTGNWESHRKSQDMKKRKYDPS
EWS-Fli inh: EWS/Fli-driven NR0B1 reporter inhibitors, primary screen, A673 cells, NR0B1 luciferase, luminescence, MLPCN library | 0.67% of 350,000 active | viability-normalised | AID 651661, 2012 | inhibition, % at 12.6 µM;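 active = mean inhibition of at least 50% after viability correction, with every replicate also passing that limit; inconclusive = mean reaches 50% but only one of two replicates passes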;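 note: firefly luciferase signal divided by Alamar Blue viability fluorescence both relative to DMSO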
GSIS activator: GLuc luminescence reporter in INS-1E cells, primary screen for activators of glucose-dependent secretion of insulin. AID 743287, 2014. activation, % at 16.6 µM. 0.61% of 370,000 active. INS-1E GLuc reporter insulin secretion, 2-3 h;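 active = lowest replicate activation of at least 40%, so every replicate reaches that level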;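 note: 0% = median of neutral control wells and 100% = median of IBMX positive control wells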
Starred values were filed as active, the others as inactive; i = inactive; ? = inconclusive; / = not tested or not shown; ! = not active in a repeat.

SMILES	F508del corr	RAD54 branch	LGR2 antag	RAD52 anneal inh	EWS-Fli inh	GSIS activator
COc1cc(SC)ccc1C(=O)Nc1nc2ccccc2[nH]1	0.5	-0.2	105.0*	-6.5	93.5*	12.2
Cc1cc(C)cc(OCC(O)CN2CCN(Cc3ccc4c(c3)OCO4)CC2)c1 (stereo not drawn)	4.3	/	16.9	-0.3	8.1	-3.0
O=C1c2cccc3cccc(c23)C(=O)N1Cc1cccnc1	2.4	/	2.2	-11.6	-1.6	-2.3
COc1ccc(CNC(=O)C2Cc3c(-c4cccc(F)c4)ccnc3O2)cc1OC (stereo not drawn)	0.5	1.3	4.8	-4.2	1.9	56.6*
Fc1ccc2nc(C3CCN(Cc4nc(CC5CC5)no4)CC3)[nH]c2c1	8.6*	/	6.4	-13.5	5.0	-3.8
O=C(c1ccco1)N1CCN(C(=O)N2c3ccccc3Sc3ccccc32)CC1	5.8	2.6	9.9	0.8	54.3*	-20.3
COC(=O)C1=CN(c2ccc(OC)cc2)C(N)=C(C#N)C1c1ccc(OC)cc1 (stereo not drawn)	1.4	/	-16.1	-22.2	-1.1	10.1
CCn1c(Cl)c(C=O)s/c1=N\S(=O)(=O)c1ccccc1	-3.5	-12.5	?	-104.3	14.1	58.2*
C[C@H](CO)N1C[C@H](C)[C@@H](CN(C)Cc2ccccc2)OCCCC[C@H](C)Oc2ccc(NC(=O)Nc3ccc(C(F)(F)F)cc3)cc2C1=O	4.5	-9.1	0.0	-2.1	10.1	26.5
COc1ccc2c(=O)c(-c3ccc4c(c3)OCO4)coc2c1	-1.4	4.1	68.8*	/	31.6	-1.9
Cn1c(=O)c(NC2CCCCC2)c2c3c(cccc31)C(=O)c1ccccc1-2	16.0*	/	-5.8	i	-14.0	1.1
Cn1c(=O)[nH]c(=O)c2c1nc(N1CCCCC1)n2C/C=N/Nc1ccc(C(=O)O)cc1	2.9	-20.3	11.4	-40.3	-4.7	48.8*
CN1C(=O)c2cc(NC(=O)Nc3ccc(Cl)cc3)ccc2OC[C@@H]2O[C@@H](CC(=O)NCCN3CCCCC3)CC[C@@H]21	0.8	6.6	4.4	57.3*	1.2	6.8
COc1ccc(-c2nc(N)ncc2-c2ccc(OC)c(OC)c2)c(O)c1	7.7	-1.4	-20.3	0.2	-17.9	48.7*
COc1cccc(-c2cc(C(=O)Nc3cccnc3)no2)c1	/	-6.4	/	/	/	/
CCC(=O)N=c1sc2cc([N+](=O)[O-])ccc2n1CCOC	/	/	3.9	/	/	5.8
CCOc1cc(/C=C/C(=O)Nc2ccc(C(=O)NCCN(CC)CC)cc2)ccc1OCC(C)C	-10.5	/	102.9*	26.6	54.5*	68.1*
Nc1nc(N)nc(-c2ccc(Cl)cc2)n1	/	-0.2	-27.9	/	/	47.0*
O=C(CCC1CC(=O)Nc2ccccc21)NCc1ccccc1 (stereo not drawn)	-2.1	-4.5	15.3	-6.5	13.3	-1.6
CC(=O)c1sc(NC(=O)c2cccs2)nc1C	0.9	-1.1	-27.9	0.3	-31.6	-0.5
COc1ccc(C(=O)c2cc([N+](=O)[O-])ccc2N2CCCC2)cc1	/	/	-11.9	/	/	-14.3
Cc1cccc(S(=O)(=O)N2C[C@@H]3N[C@H](C2)C3c2ccc(-c3ccccc3F)cc2)c1 (stereo partly drawn)	5.7	/	-3.2	80.3*!	-3.4	81.1*!
COc1cc(C2C3=C(COC3=O)Oc3cc4c(cc32)OCO4)cc(OC)c1OC(C)=O (stereo not drawn)	-1.3	/	7.8	2.1	54.5*	4.5
COc1ccc(C(=Cc2ccccc2)C(=O)O)cc1	1.2	2.8	4.6	-12.6	6.4	/
O=c1cc(NCCO)c2ccccc2o1	/	0.0	/	/	/	/
SMILES	F508del corr	RAD54 branch	LGR2 antag	RAD52 anneal inh	EWS-Fli inh	GSIS activator
Cc1cccc(Cn2ccc(-c3ccc(Cl)cc3)c(C#N)c2=O)c1	/	-13.3	-1.0	/	/	95.5*
C=CCN=C1NN=C(c2cc(C)n(CCOC)c2C)CS1	/	/	?	2.9	85.3*	-7.1
Cc1c(C(=O)NCCn2ccc3ccccc32)cccc1[N+](=O)[O-]	0.4	-2.0	11.4	-6.2	4.1	-17.4
COc1cc2c(cc1OC)-c1cc(Nc3ccc(N(C)C)cc3)nc(=O)n1CC2	2.8	/	-16.0	2.2	-0.6	79.1*
C[C@@H]1CCCCO[C@H](CN(C)Cc2ccc(C(=O)O)cc2)[C@@H](C)CN([C@H](C)CO)C(=O)c2cc(NC(=O)c3ccncc3)ccc2O1	0.7	6.3	2.8	48.5	-16.8	-1.5
CCc1nc(Sc2nnnn2-c2ccccc2)c2c3c(sc2n1)CCCC3	/	/	55.2*	-3.7	-2.7	6.4
N#C[C@@H]1[C@H](c2ccc(C#Cc3cccc(F)c3)cc2)[C@@H](CO)N1C(=O)C1CC1	3.0	-25.2	53.9*	14.6	?	7.0
N#Cc1c(-c2ccccc2)ccn(Cc2ccc(Cl)cc2)c1=O	/	3.4	/	/	/	/
CC(C)CC1=C/C(=C/c2ccc(-c3ccccc3)o2)C(=O)O1	/	/	/	-84.4	5.2	/
O=C(OCc1c(-c2ccccc2)ncc2ccccc12)c1cccs1	3.9	-6.7	-35.7	-1.5	-4.0	54.9*
COc1ccc([C@H]2C[C@H](n3cc(C4CC4)nn3)[C@@H](O)CN2C(=O)C2CCCCC2)cc1	-1.8	4.7	1.5	-3.0	-7.1	1.4
CC(=O)N1CCN(C(C(=O)Nc2c(C)cccc2C)c2ccccc2OC(F)(F)F)CC1 (stereo not drawn)	0.9	/	-4.2	-26.4	-1.4	1.4
Cc1cccc(N2C(=O)c3cccc4c(N5CCCCC5)c([N+](=O)[O-])cc(c34)C2=O)c1C	/	/	1.8	/	/	5.8
CN(C)CC#Cc1ccc([C@@H]2[C@@H](CO)N3CCCCN(C(=O)CN(C)C)C[C@@H]23)cc1	-1.0	-15.6	11.8	71.4*	4.8	2.1
COc1ccc(C2C(C(C)=O)=C(O)C(=O)N2c2ccc(Br)cc2)cc1 (stereo not drawn)	-1.2	1.9	-11.6	-8.0	-27.3	-23.1
Cc1ccc(NC(=O)c2cc(N3C(=O)C=CC3=O)ccc2Cl)cc1C	/	-2.0	9.3	/	/	49.5*
CC(=O)Nc1c(-c2ccccc2)nc2ccc(Cl)cn12	-0.8	-8.3	/	-12.2	0.9	/
COc1ccc(-c2ccc3c(c2)[C@H]2[C@H](CCN2S(=O)(=O)c2ccc(F)cc2)[C@H](CO)N3C)cc1	5.0	/	15.6	-4.2	4.7	-52.1
COCCN(CCOC)Cc1cc(=O)oc2ccccc12	0.3	-1.2	2.9	-6.5	0.6	1.5
Cn1c(=N)n(CC(=O)c2ccc(Br)cc2)c2ccccc21	-1.3	/	-103.7	8.4	9.6	-7.0

Source: PubChem BioAssay
